The list is not random: actives were taken first. Their share in the collection is about 7.8%.
NOMO-1 viab = NOMO-1 AML cell viability reduction, primary screen, STK33 inhibitor project, CellTiter-Glo luminescence; inhibition, % (test concentration not listed); hit rate 7.5% among 37,000; AID 2330, 2010; NOMO-1 AML viability, 72 h; in the data active = inhibition above about 80%; inconclusive = no clear call, values can overlap the other calls
MITF inh = inhibitors of MITF, primary screen, MITF inhibitor project, cell-based, luminescence; TRPM1 promoter luciferase, 24 h; inhibition, % (no concentration beside the values); hit rate 0.28% among 37,000; AID 2240, 2010; in the data active = inhibition above about 85%; inconclusive = no clear call, values can overlap the other calls; inactive = below about 68%;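 also: human melanocyte line stably carrying TRPM1 promoter luciferase reporter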
Shh pathway inh = Hedgehog pathway signaling inhibitors, primary screen, luminescence, Shh-LIGHT2 cells, Gli-luciferase; Shh-LIGHT2 Gli-luciferase reporter, 30 h; inhibition, % (concentration not given with the values); hit rate 2.1% among 22,000; AID 2313, 2010;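 active = mean inhibition across valid replicates above about 65%, limit read from the data; inconclusive = mean under the limit, yet half or more replicates past it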;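 also: pathway switched on by Shh-conditioned medium diluted 1 in 25 in low serum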
Numbers stand for hits; . = inactive; ? = inconclusive; / = no result shown.

SMILES	NOMO-1 viab	MITF inh	Shh pathway inh
CCC1=CC2CN3CCc4c([nH]c5ccccc45)[C@@](C(=O)OC)(C2)[C@@H]13	.	.	.
CCCC(C)n1[nH]c(=O)c2c1NC(=O)CSC2c1cccc([N+](=O)[O-])c1 (stereo unspecified)	.	.	/
CC(C)[C@]12O[C@H]1[C@@H]1O[C@]13[C@]1(O[C@H]1C[C@H]1C4=C(CC[C@@]13C)C(=O)OC4)[C@@H]2O	114	.	.
C=C(C)[C@@H]1[C@H]2OC(=O)[C@@H]1[C@]1(O)C[C@H]3O[C@]34C(=O)O[C@H]2[C@]14C	.	.	.
C[C@H]1O[C@@H](O[C@H]2[C@@H](O)C[C@H](O[C@H]3[C@@H](O)C[C@H](O[C@H]4CC[C@]5(C)C6CC[C@]7(C)[C@@H](C8=CC(=O)OC8)CC[C@]7(O)C6CC[C@@H]5C4)O[C@@H]3C)O[C@@H]2C)C[C@H](O)[C@@H]1O (stereo partly specified)	111	.	.
Cc1cc(C)cc(C(=O)OC2CC3CCC(C2)N3C)c1 (stereo unspecified)	.	.	.
CC(=O)O[C@H]1CC[C@]2(C=O)[C@H]3CC[C@]4(C)[C@@H](C5=CC(=O)OC5)CC[C@]4(O)[C@@H]3CC[C@]2(O)C1	124	.	.
CC[C@@H](C)C(=O)O[C@H]1[C@H](O)[C@H]2[C@@H](CN3C[C@@H](C)CC[C@H]3[C@@]2(C)O)C2C[C@]34O[C@@]5(O)[C@@H](OC(=O)[C@](C)(O)CC)CC[C@@]3(C)[C@@H]5[C@@H](OC(C)=O)[C@@H](OC(C)=O)[C@H]4[C@@]21O (stereo partly specified)	.	.	.
Cc1ccc(-n2c(CNCc3cccnc3)nc3ccccc3c2=O)cc1	.	.	/
CCNC(=S)N1CCN(CC(=O)Nc2ccc(Cl)cc2C(=O)c2ccccc2)CC1	.	.	/
Cc1cc(C(F)F)n2nc(C(=O)Nc3ccc(Cl)cc3C(=O)c3ccccc3)nc2n1	.	.	/
C[C@H]1CC[C@@H]2[C@@H](C)[C@H]3[C@H](C[C@H]4[C@@H]5CC=C6C[C@@H](O[C@@H]7O[C@H](CO)[C@H](O)[C@H](O[C@@H]8O[C@H](CO)[C@@H](O)[C@H](O)[C@H]8O)[C@H]7O[C@@H]7O[C@@H](C)[C@H](O)[C@@H](O)[C@H]7O)CC[C@]6(C)[C@H]5CC[C@]34C)N2C1	.	.	.
CN(C)Cc1c[nH]c2ccccc12	.	.	?
CCC1CN2CCC3(C(=O)Nc4cccc(O)c43)C2CC1/C(=C/OC)C(=O)OC (stereo unspecified)	.	.	.
C[C@H]1O[C@@H](O[C@H]2CC[C@]3(CO)C4CC[C@]5(C)[C@@H](C6=CC(=O)OC6)CC[C@]5(O)C4CC[C@H]3C2)[C@H](O)[C@H](O)[C@@H]1O (stereo partly specified)	/	/	.
CC1=C2C[C@H]3[C@@H](CC=C4C[C@@H](O)CC[C@@]43C)[C@@H]2CC[C@]12O[C@@H]1C[C@H](C)CN[C@H]1[C@H]2C	.	.	89
c1ccc2c(CNCCc3c[nH]c4ccccc34)cccc2c1	106	.	.
CCC(O)CC1CCCC(CC(O)c2ccccc2)N1C (stereo unspecified)	.	.	.
N#Cc1c(Cl)cccc1Cl	.	.	.
N[C@H]1C[C@@H]1c1ccccc1	.	.	?
OCC1OC(n2cnc3cc(Cl)c(Cl)cc32)[C@@H](O)[C@H]1O (stereo partly specified)	.	.	.
CC(=O)OC1CCC2(C)C(CC[C@@H]3[C@@H]2CCC2(C)C(C4=CC(=O)OC4)CCC32O)C1 (stereo partly specified)	109	.	.
C[C@H]1CC[C@@H]2[C@@H](C)[C@H]3[C@H](C[C@H]4[C@@H]5CC=C6CC(O[C@@H]7O[C@H](CO)[C@@H](O)[C@H](O[C@@H]8O[C@H](CO)[C@@H](O)[C@H](O)[C@H]8O)[C@@H]7O[C@@H]7O[C@@H](C)[C@H](O)[C@@H](O)[C@H]7O)CC[C@]6(C)[C@H]5CC[C@]34C)N2C1 (stereo partly specified)	110	.	.
CC1(C)C(=O)C=C[C@@]2(C)C1C[C@@H](O)[C@]1(C)C2CC[C@@]2(C)[C@H](c3ccoc3)OC(=O)[C@H]3O[C@]321 (stereo partly specified)	.	.	.
CO[C@H]1[C@@H](O)[C@@H](C)O[C@@H](O[C@@H]2C=C3C(OC(C)=O)CC4(O)C(CC[C@]5(C)[C@@H](C6=CC(=O)OC6)CC[C@]45O)[C@@]3(C)CC2)[C@@H]1O (stereo partly specified)	122	.	.

From PubChem
